Test systems include NCI-H23 lung; NCI-H226 lung; NCI-H322M lung; HOP-62 NSCLC; NCI-H460 lung; HOP-92 NSCLC; NCI-H522 lung; A549/ATCC NSCLC; 786-0 renal; COLO 205 colon.
Experiment in all cases: NCI-60 one-dose screen, 48 h (100 = growth as untreated, 0 = no growth, -100 = all killed)
Settings in all cases: 10 µM unless noted

Compounds without any hit were thinned out: in the full panel of roughly 83,000, 20% have a hit.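 Negative percent growth values reflect cell death: -40 means 40% of the cells present at the start died, and -100 means all died.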 A number with no mark means an inactive call. Activity calls are given as the source filed them. Rule for the calls: active = growth percent below 10; inactive = the rest.

Take `O=S(=O)(NCCNc1nccc(-c2c(-c3cccc(O)c3)nc3occn23)n1)c1ccc(C(F)(F)F)cc1`: the growth in the test on NCI-H23 lung was 102%; in the test on NCI-H226 lung, 106%; with NCI-H322M lung, 108%; in the test on HOP-62 NSCLC, 107%; in the test on NCI-H460 lung it was 94.9%; in the test on HOP-92 NSCLC, 92.6%. Besides, the growth in the test with NCI-H522 lung is 94.6%; in the test with A549/ATCC NSCLC, 94.8%; in the test on 786-0 renal, 101%; in the test on COLO 205 colon it was 44.1%.
For the compound `O=S(=O)(NCCNc1nccc(-c2c(-c3cccc(O)c3)nc3occn23)n1)c1ccccc1`, the growth was 93.5% with NCI-H23 lung; 104% in the test with NCI-H226 lung; 93.7% in the test with NCI-H322M lung; 119% with HOP-62 NSCLC; 80.6% with NCI-H460 lung; 80.9% in the test with HOP-92 NSCLC. Moreover, the growth in the test with NCI-H522 lung was 77.5%; with A549/ATCC NSCLC, 78.9%; in the test with 786-0 renal, 93.3%; in the test with COLO 205 colon, 34.6%.
With `N#Cc1c(-c2ccccc2)nc2c(c(-c3ccccc3)nn2-c2ccccc2)c1-c1ccc(O)cc1`, the growth in the test on NCI-H23 lung was 44.1%; with NCI-H226 lung, 54%; with NCI-H322M lung, 66.9%; in the test on HOP-62 NSCLC it was 25.3%; with NCI-H460 lung, 9.14% (active); in the test on HOP-92 NSCLC it was 50.1%. Besides, the growth in the test with NCI-H522 lung is 0.943% (active); with A549/ATCC NSCLC, 41.4%; with 786-0 renal it was 3.44% (active); with COLO 205 colon, 41.9%.
`c1ccc(-c2c(-c3ccccc3)[n+](Cc3ccc4ccccc4c3)c(-c3cccc4ccccc34)n2Cc2ccc3ccccc3c2)cc1`: the growth in the test with NCI-H23 lung is -38.4% (active); in the test on NCI-H226 lung, -42.3% (active); in the test on NCI-H322M lung it was 4.47% (active); in the test with HOP-62 NSCLC, -84.7% (active); in the test with NCI-H460 lung, -80% (active); with HOP-92 NSCLC, -53.9% (active). In addition, the growth in the test with NCI-H522 lung is -39.5% (active); with A549/ATCC NSCLC, -45.1% (active); in the test on 786-0 renal it was -68.3% (active); in the test on COLO 205 colon, -65% (active).
As for `NC(=O)CSSCC(N)=O`, the growth is 99.2% in the test with NCI-H23 lung; 108% with NCI-H226 lung; 96.9% in the test with NCI-H322M lung; 103% with HOP-62 NSCLC; 111% in the test with NCI-H460 lung; 83.8% in the test with HOP-92 NSCLC. For the same compound, the growth in the test with NCI-H522 lung was 92.1%; with A549/ATCC NSCLC, 93.1%; with 786-0 renal it was 95.3%; in the test on COLO 205 colon, 108%.
For `COc1cc2nc(-c3ccc(Cl)cc3)cc(OCCCN3CCOCC3)c2cc1OC`, the growth with NCI-H23 lung was 73.3%; in the test with NCI-H226 lung, -7.3% (active); in the test on NCI-H322M lung, 57.4%; in the test on HOP-62 NSCLC it was 60.1%; in the test on NCI-H460 lung it was 21.6%; in the test with HOP-92 NSCLC, 19.3%. In addition, the growth in the test on NCI-H522 lung was 21.6%; with A549/ATCC NSCLC, 29.9%; in the test on 786-0 renal, 67.5%; in the test on COLO 205 colon it was 25.7%.
Turning to `Cc1ccc(NC(C(=O)c2ccccc2)c2ccccc2)cc1` (stereo not given), the growth in the test on NCI-H23 lung is 59.5%; with NCI-H226 lung, 75.3%; in the test with NCI-H322M lung it was 97.3%; in the test on HOP-62 NSCLC it was 80.2%; in the test on NCI-H460 lung, 46.9%; in the test on HOP-92 NSCLC, 39.8%. Besides, the growth is 34.4% in the test on NCI-H522 lung, 58% with A549/ATCC NSCLC, 75.5% with 786-0 renal and 41.9% with COLO 205 colon.
Turning to `Cc1c(C)c([N+](=O)[O-])c(C)c([N+](=O)[O-])c1C`, the growth is 116% in the test on NCI-H23 lung; 108% in the test with NCI-H226 lung; 115% in the test with NCI-H322M lung; 121% in the test on HOP-62 NSCLC; 112% in the test on NCI-H460 lung; 79.2% in the test on HOP-92 NSCLC. The growth was 77.2% with NCI-H522 lung, 98.2% in the test with A549/ATCC NSCLC, 95.4% with 786-0 renal and 122% in the test with COLO 205 colon.
On to `O=C1Nc2ccccc2/C1=C\c1c(-c2ccc(F)cc2)nc2ccccn12`, for which the growth in the test with NCI-H23 lung was 49.1%; in the test on NCI-H226 lung, 79.2%; with NCI-H322M lung, 83%; with HOP-62 NSCLC, 72.4%; with NCI-H460 lung it was 82.6%; in the test with HOP-92 NSCLC it was 79.3%. Besides, the growth in the test with NCI-H522 lung was 42.6%; with A549/ATCC NSCLC it was 89%; in the test on 786-0 renal, 82.1%; with COLO 205 colon, 76.6%.
In the case of `CC1=CCC(OC(=O)C(C)(O)CCC(O)(C(=O)OC2(C)C=CC(O)(C(C)C)CC2)C(C)C)(C(C)C)CC1` (stereo not given), the growth is 108% in the test on NCI-H23 lung; 106% in the test on NCI-H226 lung; 99.1% with NCI-H322M lung; 99.8% in the test on HOP-62 NSCLC; 111% with NCI-H460 lung; 109% in the test on HOP-92 NSCLC. The growth was 93.7% in the test on NCI-H522 lung, 101% with A549/ATCC NSCLC, 100% in the test on 786-0 renal and 116% in the test with COLO 205 colon.
Consider `COc1ccccc1/C=C1\Oc2cc(OCCN3CCCC3)ccc2C1=O`, for which the growth is 82.8% with NCI-H23 lung; 85.3% in the test on NCI-H226 lung; 99.8% in the test on NCI-H322M lung; 96.4% with HOP-62 NSCLC; 84.6% in the test with NCI-H460 lung; 59.5% in the test with HOP-92 NSCLC. The growth in the test on NCI-H522 lung was 89.8%; in the test with A549/ATCC NSCLC, 95.3%; in the test on 786-0 renal it was 82.5%; in the test on COLO 205 colon, 95.4%.
As for `O=C(/C(=C/c1ccc([N+](=O)[O-])cc1)SCc1ccc(F)cc1)c1ccc(F)cc1`, the growth is 74.8% in the test on NCI-H23 lung; 86.9% with NCI-H226 lung; 85.9% with NCI-H322M lung; 93.6% in the test on HOP-62 NSCLC; 90.7% in the test on NCI-H460 lung; 90.2% with HOP-92 NSCLC. Moreover, the growth in the test on NCI-H522 lung was 52.2%; in the test with A549/ATCC NSCLC it was 91.4%; with 786-0 renal, 78.7%; in the test with COLO 205 colon it was 94.7%.

The values above are taken from PubChem BioAssay (NCI).
